KCNQ2 enhance: KCNQ2 (rat) channel potentiation; B-score at 10 µM; CHO-K1 KCNQ2, FluxOR thallium flux fluorescence; active compounds read high; hit rate 0.54% among 310,000; O88943;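 active = fluorescence ratio B-score at least 3 SD of library B-scores, with initial fluorescence B-score within 3 of them, cut at about 5.3 in these data; same plate scores as AID 2156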;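 also: B-score of peak minus minimum over baseline fluorescence ratio after K+ and Tl+ stimulus; positive B-score means potentiation of KCNQ2 with more thallium influx and brighter signal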
KCNQ2 block: inhibitors of rat KCNQ2 potassium channel. AID 2156. CHO-K1 KCNQ2, FluxOR thallium flux, 20 min; active compounds read low. B-score at 10 µM. hit rate 1.1% among 310,000. O88943;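 active = fluorescence ratio B-score at most minus 3 library SDs, with starting brightness B-score within 2 library SDs, cut at about -5.5 in these data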
Kir21 conf inh: confirmation of mouse Kir2.1 potassium channel inhibitors. shares compounds with KCNQ2 enhance. Kir2.1-expressing cells, FluxOR thallium flux fluorescence; active compounds read low. Tl flux remaining, % of negative control (active compounds read low), % at 10 µM. hit rate 41% among 2,300. AID 2032;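 active = Primary-screen hit whose thallium flux fell at least 3 control SD below untreated wells in both duplicates, with normal baseline fluorescence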;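 also: 0% = blank wells without stimulus and 100% = stimulated no-compound controls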
HEK293 Tl flux: counter-screen for Kir2.1 inhibitors: effect in parental HEK293 cells. shares compounds with KCNQ2 enhance. hit rate 19% among 2,300. FluxOR thallium flux fluorescence; 0% = unstimulated blank wells. AID 2105. FluxOR signal as % of negative control (100 = no effect), % at 10 µM;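 active = dye signal at least 3 control SD above or below untreated wells in both duplicates, raw fluorescence within 3, either direction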;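 also: percent is based on the flux ratio of peak minus minimum fluorescence over baseline F0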
CHO-K1 ctr: counter-screen for KCNQ2 potentiators: effect in parental CHO-K1 cells; shares compounds with KCNQ2 enhance; FluxOR thallium flux fluorescence; zero = vehicle mean+3SD, 100% = vehicle-minus-blank window; activity increase over 3SD of controls, % at 10 µM; hit rate 43% among 1,200; AID 2282;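 active = signal rise of at least 3 SD above the untreated control mean, in both duplicate wells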;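 also: counter screen of KCNQ2 potentiator hits so any rise reflects channel-independent effects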
KCNQ1 sel pot: selectivity of KCNQ2 potentiators: effect on human KCNQ1. shares compounds with KCNQ2 enhance. CHO KCNQ1 stable, FluxOR thallium flux fluorescence; beyond 3SD, as % of vehicle-control signal. hit rate 28% among 1,200. activation over 3SD threshold, % at 10 µM;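 active = fluorescence ratio rise of at least 3 SD of vehicle wells above their mean, in both replicate wells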;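 also: 0% = vehicle mean plus 3 SD and 100% = vehicle minus unstimulated blank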
KCNQ2 pot confirm: confirmation of rat KCNQ2 potassium channel potentiators; CHO-KCNQ2 cells, FluxOR thallium flux fluorescence; hit rate 68% among 1,200; potentiation, less the hit threshold, % at 10 µM; shares compounds with KCNQ2 enhance;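 active = fluorescence ratio rising 3 SD or more over the vehicle control mean in both replicates, plus primary screen hit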;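 also: peak minus minimum thallium fluorescence divided by baseline after K/Tl stimulus; 0% = vehicle mean plus 3 SD and 100% = vehicle minus unstimulated blank difference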
Kir2-1 sel: mouse Kir2.1 off-target activity of KCNQ2 potentiators | shares compounds with KCNQ2 enhance | HEK293 Kir2.1, FluxOR thallium flux fluorescence | activity over 3SD threshold, % at 10 µM | hit rate 2% among 1,200 | AID 2345;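 active = fluorescence ratio rise of at least 3 SD above the vehicle-control mean, seen in both replicates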;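 also: 0% = vehicle mean plus 3 SD and 100% = vehicle minus no-stimulus blank window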
KCNQ2 W236L MoA: potentiates the retigabine-insensitive rat KCNQ2 W236L mutant channel. current increase over 3SD of negative controls (%), active compounds read high, % at 25 µM. shares compounds with KCNQ2 enhance. hit rate 10% among 940. AID 2558. CHO KCNQ2-W236L, automated patch clamp current;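 active = current increase at least 3 SD of the untreated controls above them in both duplicate recordings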
Target sequence (O88943 whole entry W236L, looked up): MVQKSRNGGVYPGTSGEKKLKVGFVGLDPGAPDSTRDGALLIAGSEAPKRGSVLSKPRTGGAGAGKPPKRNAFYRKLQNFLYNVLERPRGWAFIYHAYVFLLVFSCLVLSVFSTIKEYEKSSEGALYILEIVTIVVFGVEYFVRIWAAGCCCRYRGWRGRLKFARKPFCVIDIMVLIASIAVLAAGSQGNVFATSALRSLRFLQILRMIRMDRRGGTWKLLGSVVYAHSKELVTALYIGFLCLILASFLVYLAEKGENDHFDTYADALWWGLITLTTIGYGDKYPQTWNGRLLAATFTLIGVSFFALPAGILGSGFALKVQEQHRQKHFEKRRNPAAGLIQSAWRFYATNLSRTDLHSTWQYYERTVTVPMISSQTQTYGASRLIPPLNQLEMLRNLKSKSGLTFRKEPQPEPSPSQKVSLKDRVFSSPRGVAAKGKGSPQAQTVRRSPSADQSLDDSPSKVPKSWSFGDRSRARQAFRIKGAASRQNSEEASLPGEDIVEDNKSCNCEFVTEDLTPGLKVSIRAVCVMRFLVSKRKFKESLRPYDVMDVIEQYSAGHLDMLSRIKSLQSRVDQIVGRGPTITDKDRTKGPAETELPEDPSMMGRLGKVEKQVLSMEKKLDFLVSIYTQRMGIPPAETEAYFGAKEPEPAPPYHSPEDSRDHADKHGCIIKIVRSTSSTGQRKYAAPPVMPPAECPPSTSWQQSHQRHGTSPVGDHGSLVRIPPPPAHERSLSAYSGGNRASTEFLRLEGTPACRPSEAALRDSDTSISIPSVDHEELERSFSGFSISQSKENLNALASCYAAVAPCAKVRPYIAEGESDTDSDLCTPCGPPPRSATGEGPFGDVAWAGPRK
An asterisk follows results filed as active; i = inactive; x = no result given. Most compounds without a hit are left out; they make up all but 1.6% or so of the library.

SMILES | KCNQ2 enhance | KCNQ2 block | Kir21 conf inh | HEK293 Tl flux | others
Cc1cc(C(=O)NNC(=O)NC(C)C)no1 | 0.73 | i | x | x
COCCCNC(=O)c1ccccc1Oc1ccccc1 | x | i | x | x
O=C(O)COc1ccc(/C=C/c2nc(-c3ccccc3O)n[nH]2)cc1 | 0.1 | i | x | x
CCc1ccc(N(C(=O)c2snc(C(N)=O)c2N)C(C(=O)NCCC(C)C)c2c[nH]c3ccccc23)cc1 (configuration not stated) | x | i | x | x
CC(C)Oc1ccc(C(=O)NC2CCCCC2)cc1 | x | i | x | x
COc1cc(-c2nc3cnccn3c2Nc2ccccc2)ccc1O | 0.45 | i | x | x
O=C1c2cccc3c([N+](=O)[O-])ccc(c23)C(=O)N1c1ccccn1 | x | i | x | x
COCCCNC(=S)N(Cc1cccnc1)Cc1ccc(OC)c(OC)c1 | x | i | x | x
O=C(NCc1cccs1)C1CCN(S(=O)(=O)c2ccccc2F)CC1 | x | i | x | x
O=C(c1ccccc1)c1ccc(OCC(O)CNCc2ccc(F)cc2)cc1 (configuration not stated) | x | i | 26%* | i
N#CCCNS(=O)(=O)c1ccc(C(=O)OCCCOC(=O)c2ccc(S(=O)(=O)NCCC#N)cc2)cc1 | 0.23 | i | x | x
O=C1ON=C(c2ccccc2)/C1=C/c1ccc(O)c(O)c1 | 6.8* | i | 70%* | i | CHO-K1 ctr=-4;KCNQ1 sel pot=-6;KCNQ2 pot confirm=-1;Kir2-1 sel=-71;KCNQ2 W236L MoA=i
COc1ccc(CCNC(=O)CSc2nnc3ccccn23)cc1 | 1.3 | i | x | x
OCCC1CN(Cc2cccn2-c2ncccn2)CCN1CCc1ccccc1 (configuration not stated) | 0.16 | i | x | x
Cc1cc2occ(CC(=O)N(CC(C)C)c3c(N)n(Cc4ccccc4)c(=O)[nH]c3=O)c2cc1C | 0.56 | i | x | x
CC(NCCC(c1ccccc1)c1ccccc1)c1ccccc1 (configuration not stated) | 0.97 | i | 44%* | i
CNC[C@@H](Cc1ccccc1)NC[C@@H](CC1CCCCC1)NCCCc1ccccc1 | -6.2 | -6.2* | i | i
O=C(OCC(=O)N1c2ccccc2Sc2ccccc21)C1CC(=O)N(Cc2ccco2)C1 (configuration not stated) | x | i | x | x
CN(C(=O)CSc1ncnc2sc(-c3ccccc3)cc12)C1CCS(=O)(=O)C1 (configuration not stated) | 20* | i | i | 448%* | CHO-K1 ctr=0.0*;KCNQ1 sel pot=-19;KCNQ2 pot confirm=76*;Kir2-1 sel=-21;KCNQ2 W236L MoA=i
CCC1CCCCN1C(=O)Nc1cc(Cl)ccc1OC (configuration not stated) | x | i | x | x
Cc1cc2nc(N3C(=O)CNC3=S)sc2cc1C | x | i | x | x
CN(C(=O)c1ccccc1F)C(c1ccccc1)c1ccccc1 | x | i | 66%* | i
COC(=O)CSc1cc([N+](=O)[O-])cc2c1c(C1OCCO1)nn2-c1ccccc1 | 0.87 | i | x | x
C(=N\n1cnnc1)/c1ccccn1 | x | i | x | x
CC(C)c1ccccc1NC(=S)NC1CCCCC1 | x | i | x | x
SMILES | KCNQ2 enhance | KCNQ2 block | Kir21 conf inh | HEK293 Tl flux | others
CSC1=C(C#N)C(CC(C)C)C2=C(CCCC2=O)N1 (configuration not stated) | 1.4 | i | x | x
O=C(N/N=C/c1ccccn1)c1cc(-c2ccccc2)nc2ccccc12 | 11* | i | i | i | CHO-K1 ctr=222*;KCNQ1 sel pot=81*;KCNQ2 pot confirm=13*;Kir2-1 sel=-27;KCNQ2 W236L MoA=i
O=C(COC(=O)c1ccccn1)Nc1cccnc1Cl | x | i | x | x
C=CCn1c(SCC(=O)NC(C)(C)C)nnc1-c1ccccc1O | x | i | x | x
N/C(=N\OC(=O)CCC1CCCCC1)c1cccc([N+](=O)[O-])c1 | 11* | i | i | i | CHO-K1 ctr=24*;KCNQ1 sel pot=-15;KCNQ2 pot confirm=30*;Kir2-1 sel=-39;KCNQ2 W236L MoA=i
COc1cccc2c1OCC/C2=N\NC(=O)COc1ccc(C)cc1 | 0.24 | i | x | x
COC(=O)C1=C(C)N(Cc2ccccc2)C(=NCc2ccc(OC)cc2)N[C@H]1c1cccc(F)c1 | x | i | 26%* | i
Cc1ccc(-c2nnc(-c3ccccc3)c(-c3ccccc3)n2)cc1 | x | i | x | x
CCCCn1c(N)c(N(CCOC)C(=O)c2cccc(-n3cnnn3)c2)c(=O)[nH]c1=O | x | i | x | x
O=c1c2c3c(sc2nc(NCCOCCO)n1Cc1ccco1)CCCCC3 | 5.6* | i | i | i | CHO-K1 ctr=-7;KCNQ1 sel pot=38*;KCNQ2 pot confirm=-11;Kir2-1 sel=-38;KCNQ2 W236L MoA=6.1%*
Fc1cccc(CSc2ccc(-c3ccc4c(c3)OCO4)nn2)c1 | x | i | x | x
O=c1c2ccccc2nc(SCc2ccc([N+](=O)[O-])cc2)n1-c1ccccc1 | x | i | x | x
Cc1ccc2ncccc2c1NC(=S)NC(=O)c1ccccc1 | 0.49 | i | x | x
Clc1ccc(CNC2CCN(Cc3ccccc3)CC2)cc1 | x | i | 28%* | i
CN(C)c1cc(-c2ccc(Cl)cc2Cl)oc(=O)c1Cl | 1.3 | i | x | x
O=c1c2[nH]cnc2n(-c2cccc(Br)c2)c(=O)n1Cc1ccccc1 | 0.43 | i | x | x
O=C(NNc1ncc(C(F)(F)F)cc1Cl)c1ccc(Cl)c(Cl)c1 | 12* | i | i | i | CHO-K1 ctr=-12;KCNQ1 sel pot=-19;KCNQ2 pot confirm=1.2*;Kir2-1 sel=-30;KCNQ2 W236L MoA=6.1%*
CCn1nc(C)c(C2C(C#N)=C(N)OC3=C2C(=O)CC(C)(C)C3)c1C (configuration not stated) | x | i | x | x
Oc1ccc(Cl)cc1Nc1nc(NCC2CCCO2)c2ccccc2n1 (configuration not stated) | 1.6 | i | x | x
Cc1ccccc1CSc1nnc(-c2ccco2)n1Cc1ccco1 | x | i | 50%* | i
CC(CCc1ccccc1)NC(=S)NC(=O)c1ccco1 (configuration not stated) | 5.6* | i | i | 183%* | CHO-K1 ctr=-26;KCNQ1 sel pot=-14;KCNQ2 pot confirm=-3;Kir2-1 sel=-36;KCNQ2 W236L MoA=i
O=c1cc(-c2ccccc2)nc2c(-c3ccccc3)c(C(F)(F)F)[nH]n12 | 23* | i | i | 366%* | CHO-K1 ctr=6.8*;KCNQ1 sel pot=-17;KCNQ2 pot confirm=94*;Kir2-1 sel=-29;KCNQ2 W236L MoA=i
Cc1ccc(OCC(O)CNCc2ccc(F)cc2)cc1 (configuration not stated) | 0.29 | i | 27%* | i
COc1ccc(S(=O)(=O)N2CCN(C)CC2)cc1C(=O)Nc1ccccc1 | x | i | x | x
CC(=O)c1sc(NC(=O)C2CSC3(C)CCC(=O)N23)nc1-c1ccccc1 (configuration not stated) | x | i | x | x

Screens: PubChem BioAssay, Johns Hopkins Ion Channel Center
